According to PubChem BioAssay (EPA / NIEHS):
“And” between values parts separate entries of the source, which are not always exact repeats. Equal values may be shown once. The source holds several records for some structures; these can differ, active in one and inactive in another. The source made the active and inactive calls. Rule for the calls: active = hit-call score of the fitted dose curve at least 0.9, where 1 is the maximum; inactive = score below 0.9.

What was measured:
[1] = tested on: TTR (gene 7276); assay: CCTE_GLTED_hTTR_0.125uM: CCTE's human Transthyretin (hTTR) Inhibition Assay, with 0.125uM TTR, Great Lakes Toxicology and Ecology Division (GLTED) Lab (AID 2284431);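 note: hits lower the fluorescence signal relative to DMSO baseline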
Method in brief: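 TTR at 0.125uM incubated 2 h with test chemical; displacement of bound ANSA read by fluorescence (ex 380, em 475). Activity is signal loss versus DMSO baseline.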

[2] = Tanguay_ZF_120hpf_DP24: Oregon State University Tanguay Lab 24 Hour Post-fertilization zebrafish Assay for Delayed Development (AID 2284390)
Method in brief: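 Scored at 24 hpf as a binary present/absent call of delayed development by brightfield, with dead embryos not assessed. Embryos (5D wild type, chorion removed with pronase at 4 hpf) dosed statically from 6 hpf at 28 C in 0.64% DMSO.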

[3] = Tanguay_ZF_120hpf_CRAN: Oregon State University Tanguay Lab 120 Hour Post-fertilization zebrafish Assay for Craniofacial Malformation (AID 2284397)
Method in brief: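 Scoring of craniofacial malformation as a binary endpoint was done at 120 hpf by brightfield microscopy and was not done in dead embryos. Exposure was static, starting at 6 hpf, in dechorionated wild-type embryos held singly at 28C with 0.64% DMSO final.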

[4] = Tanguay_ZF_120hpf_AXIS: Oregon State University Tanguay Lab 120 Hour Post-fertilization zebrafish Assay for Axial Malformation (AID 2284398)
Method in brief: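 Scoring was binary (present or absent) for body-axis defects, judged by brightfield imaging at 120 hpf in surviving larvae. Exposure was static at 28C from 6 hpf in chorion-free 5D wild-type embryos, with 0.64% DMSO vehicle.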

[5] = Tanguay_ZF_120hpf_MORT: Oregon State University Tanguay Lab 120 Hour Post-fertilization zebrafish Assay for Mortality (AID 2284399)
Method in brief: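 Mortality, recorded present/absent via brightfield imaging at 24 and 120 hpf, in 5D zebrafish embryos exposed statically from 6 hpf after pronase chorion removal. Exposure at 28C, 0.64% DMSO vehicle, DMSO baseline.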

[6] = Tanguay_ZF_120hpf_EDEM: Oregon State University Tanguay Lab 120 Hour Post-fertilization zebrafish Assay for Edema Malformation (AID 2284400)
Method in brief: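 Edema recorded as a binary endpoint under brightfield at 120 hpf, excluding embryos that died. Exposure was static, sealed, 28C, from 6 hpf in dechorionated wild-type larvae, final DMSO 0.64%, DMSO as baseline.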

[7] = Tanguay_ZF_120hpf_MUSC: Oregon State University Tanguay Lab 120 Hour Post-fertilization zebrafish Assay for Muscle Malformation (AID 2284401)
Method in brief: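 Scored as a binary brightfield endpoint at 120 hpf, fitted versus DMSO. Single dechorionated wild-type (Tropical 5D) zebrafish embryos per well, statically exposed at 28C from 6 hpf onward with final DMSO 0.64%.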

[8] = Tanguay_ZF_120hpf_BRN: Oregon State University Tanguay Lab 120 Hour Post-fertilization zebrafish Assay for Brain Region Malformation (AID 2284402)
Method in brief: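 Binary brightfield scoring of brain malformation at 120 hpf in 5D wild-type larvae, chorion removed with pronase at 4 hpf. Static exposure began at 6 hpf, 28C, sealed plates, DMSO 0.64% (vol/vol) as vehicle baseline.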

[9] = Tanguay_ZF_120hpf_TCHR: Oregon State University Tanguay Lab 120 Hour Post-fertilization zebrafish Assay for Touch Responsive (AID 2284403)
Method in brief: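 Binary touch-response calls are made at 120 hpf in 5D wild-type zebrafish larvae. These larvae were dechorionated with pronase and exposed singly from 6 hpf in sealed, dark plates at 28 °C with 0.64% DMSO final; dead embryos are excluded.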

[10] = Tanguay_ZF_120hpf_ANY: Oregon State University Tanguay Lab 120 Hour Post-fertilization zebrafish Assay for Any Mortality and Malformation (AID 2284404)
Method in brief: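 Dechorionated Tropical 5D wild-type embryos, one per well from 6 hpf, static exposure in sealed, dark plates at 28C until 120 hpf, 0.64% DMSO final. Brightfield scoring of mortality and malformations as binary presence/absence, pooling 13 morphology endpoints.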

[11] = CCTE_Padilla_ZF_Score.Craniofacial: CCTE's 144 Hour Post-fertilization zebrafish Assay Score for Craniofacial Malformation, Padilla Lab (AID 2284405)
Method in brief: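 Craniofacial defects were scored at 6 dpf by two blinded observers using stereomicroscopy. Exposure of wild-type embryos began at 6–8 hpf in sealed wells of 10% Hanks' solution at 26C, with chemical removed by rinsing at 5 dpf.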

[12] = CCTE_Padilla_ZF_Score.Edema: CCTE's 144 Hour Post-fertilization zebrafish Assay Score for Edema Malformation, Padilla Lab (AID 2284406)
Method in brief: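 Edema scored at 6 dpf by two blinded observers under a stereo microscope, in single outbred wild-type larvae exposed from 6-8 hpf in sealed wells (Hanks', 26C, 14:10 h light) and chemical-free after a 5 dpf rinse.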

[13] = CCTE_Padilla_ZF_Score.Spine: CCTE's 144 Hour Post-fertilization zebrafish Assay Score for Spine Malformation, Padilla Lab (AID 2284407)
Method in brief: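 Spine malformation scored at 6 dpf by two independent blinded observers under stereomicroscope, after static sealed exposure from 6–8 hpf at 26C in Hanks' solution with rinse on 5 dpf. Positive-direction fit against DMSO control.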

[14] = CCTE_Padilla_ZF_Score.Swim_bladder: CCTE's 144 Hour Post-fertilization zebrafish Assay Score for Swim Bladder Malformation, Padilla Lab (AID 2284408)
Method in brief: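 Swim bladder inflation scored at 6 dpf by two blinded observers under a stereo microscope. Exposure ran from 6–8 hpf in sealed wells of 10% Hanks' at 26C, with rinsing at 5 dpf; DMSO served as baseline.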

[15] = CCTE_Padilla_ZF_Score.Position: CCTE's 144 Hour Post-fertilization zebrafish Assay Score for Position, Padilla Lab (AID 2284409)
Method in brief: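 Wild-type zebrafish embryos (with chorions) exposed singly from 6–8 hpf in sealed wells of Hanks' solution at 26C, rinsed at 5 dpf. At 6 dpf, blinded assessors scored abnormal water-column position by brightfield stereomicroscopy, relative to DMSO.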

[16] = CCTE_Padilla_ZF_Score.Living: CCTE's 144 Hour Post-fertilization zebrafish Assay Score for Viability, Padilla Lab (AID 2284410);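 note: larval death at 6 dpf judged by absent heartbeat or coagulation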
Method in brief: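 Mortality at 6 dpf, judged as absent heartbeat or coagulation by two blinded observers, after sealed static exposure beginning at 6–8 hpf at 26C. Larvae were rinsed free of chemical at 5 dpf, and activity was fitted relative to DMSO.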

[17] = CCTE_Padilla_ZF_Score.General: CCTE's 144 Hour Post-fertilization zebrafish Assay Score for General Malformation, Padilla Lab (AID 2284411)
Method in brief: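 Malformation, death and hatching were scored at 6 dpf by two blinded observers under a stereo microscope. Embryos were dosed singly from 6-8 hpf in sealed plates of 10% Hanks' at 26C and rinsed on 5 dpf; DMSO baseline.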

[18] = CCTE_Padilla_ZF_Score.Tail: CCTE's 144 Hour Post-fertilization zebrafish Assay Score for Tail Malformation, Padilla Lab (AID 2284414)
Method in brief: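 Tail malformations were scored at 6 dpf by two blinded assessors under a stereo microscope. Chorionated embryos had been exposed from 6-8 hpf in sealed wells of 10% Hanks' at 26 C, then rinsed free of chemical at 5 dpf.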

[19] = CCTE_Padilla_ZF_Score.Blood_pooling: CCTE's 144 Hour Post-fertilization zebrafish Assay Score for Blood Pooling, Padilla Lab (AID 2284415)
Method in brief: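 Blood pooling was scored at 6 dpf under a stereo microscope by two blinded assessors, fitted upward against DMSO. Single embryos were dosed at 6–8 hpf in 10% Hanks', kept sealed at 26C (14:10 h cycle) and rinsed at 5 dpf.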

[20] = CCTE_Padilla_ZF_Score.Any: CCTE's 144 Hour Post-fertilization zebrafish Assay Score for Any Mortality or Malformation, Padilla Lab (AID 2284416)
Method in brief: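 Wild-type zebrafish embryos with chorions, one per well in 10% Hanks' from 6–8 hpf, dosed in sealed plates at 26 C, 14:10 h light:dark; rinsed at 5 dpf; blinded scoring at 6 dpf for death or malformation, versus DMSO.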

Measured: AC50

COP(=S)(OC)Oc1ccc([N+](=O)[O-])cc1
active: [1] 21.3 µM

C#CCN1C(=O)COc2cc(F)c(N3C(=O)C4=C(CCCC4)C3=O)cc21
active: [1] 13.3 µM

O=C(O)C(F)(F)C(F)(F)C(F)(F)C(F)(F)C(F)(F)C(F)(F)C(F)(F)F
active: [20] 2.43 µM and 81.8 µM | [1] 159 nM and 82.9 nM
inactive: [2] | [3] | [4] | [5] | [6] | [7] | [8] | [9] | [10] | [11] | [12] | [13] | [14] | [15] | [16] | [17] | [18] | [19] | [20]

Oc1cc(Cl)ccc1Oc1ccc(Cl)cc1Cl
active: [1] 0.219 µM

O=C(O)CCCOc1ccc(Cl)cc1Cl
active: [1] 2.54 µM

CCCN(CCC)c1c([N+](=O)[O-])cc(C(F)(F)F)cc1[N+](=O)[O-]
active: [1] 26.1 µM

Oc1ccc(Cl)cc1Cc1ccccc1
active: [1] 0.455 µM

O=S(=O)(O)C(F)(F)C(F)(F)C(F)(F)C(F)(F)C(F)(F)C(F)(F)C(F)(F)C(F)(F)F
active: [3] 32.7 µM and 91 µM | [4] 37.8 µM | [5] 22.5 µM | [6] 32.7 µM and 35.6 µM | [8] 46 µM | [9] 51.8 µM | [10] 32.7 µM and 16.7 µM | [11] 8.88 µM and 9.43 µM | [12] 8.88 µM and 7.83 µM | [13] 26.6 µM | [14] 8.69 µM and 3.21 µM | [15] 8.18 µM and 3.91 µM | [16] 10.7 µM and 21.1 µM | [17] 8.72 µM and 4.84 µM | [18] 8.73 µM and 32.7 µM | [19] 10 µM | [20] 8.52 µM and 3.26 µM | [1] 115 nM and 159 nM
inactive: [2] | [4] | [5] | [7] | [8] | [9] | [13] | [19]

ClC1C(Cl)C(Cl)C(Cl)C(Cl)C1Cl (stereo unspecified)
active: [17] 8.89 µM

O=C(O)COc1ccc(Cl)cc1Cl
active: [1] 8.12 µM and 10.7 µM

COP(=S)(OC)Oc1ccc(SC)c(C)c1
active: [1] 6.11 µM
